Laboratory results taken from publication PMC4336329 (PLoS ONE, 2015).
The whole screen tested about 310,000 compounds, of which about 14,000 (4.5%) showed an effect of 50% or more. Effects have a minus sign here. Shown is part of a subset that was picked to be rich in strong results.

molecular target: human ether-à-go-go-related gene (hERG) potassium channel (human, UniProt Q12809); test: primary screen, population patch clamp on CHO cells stably expressing hERG; higher = less effect of the substance
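Further: peak tail current of the secondary pulse compared with the same well before compound.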

Chain of human ether-à-go-go-related gene (hERG) potassium channel (Q12809 whole entry, looked up): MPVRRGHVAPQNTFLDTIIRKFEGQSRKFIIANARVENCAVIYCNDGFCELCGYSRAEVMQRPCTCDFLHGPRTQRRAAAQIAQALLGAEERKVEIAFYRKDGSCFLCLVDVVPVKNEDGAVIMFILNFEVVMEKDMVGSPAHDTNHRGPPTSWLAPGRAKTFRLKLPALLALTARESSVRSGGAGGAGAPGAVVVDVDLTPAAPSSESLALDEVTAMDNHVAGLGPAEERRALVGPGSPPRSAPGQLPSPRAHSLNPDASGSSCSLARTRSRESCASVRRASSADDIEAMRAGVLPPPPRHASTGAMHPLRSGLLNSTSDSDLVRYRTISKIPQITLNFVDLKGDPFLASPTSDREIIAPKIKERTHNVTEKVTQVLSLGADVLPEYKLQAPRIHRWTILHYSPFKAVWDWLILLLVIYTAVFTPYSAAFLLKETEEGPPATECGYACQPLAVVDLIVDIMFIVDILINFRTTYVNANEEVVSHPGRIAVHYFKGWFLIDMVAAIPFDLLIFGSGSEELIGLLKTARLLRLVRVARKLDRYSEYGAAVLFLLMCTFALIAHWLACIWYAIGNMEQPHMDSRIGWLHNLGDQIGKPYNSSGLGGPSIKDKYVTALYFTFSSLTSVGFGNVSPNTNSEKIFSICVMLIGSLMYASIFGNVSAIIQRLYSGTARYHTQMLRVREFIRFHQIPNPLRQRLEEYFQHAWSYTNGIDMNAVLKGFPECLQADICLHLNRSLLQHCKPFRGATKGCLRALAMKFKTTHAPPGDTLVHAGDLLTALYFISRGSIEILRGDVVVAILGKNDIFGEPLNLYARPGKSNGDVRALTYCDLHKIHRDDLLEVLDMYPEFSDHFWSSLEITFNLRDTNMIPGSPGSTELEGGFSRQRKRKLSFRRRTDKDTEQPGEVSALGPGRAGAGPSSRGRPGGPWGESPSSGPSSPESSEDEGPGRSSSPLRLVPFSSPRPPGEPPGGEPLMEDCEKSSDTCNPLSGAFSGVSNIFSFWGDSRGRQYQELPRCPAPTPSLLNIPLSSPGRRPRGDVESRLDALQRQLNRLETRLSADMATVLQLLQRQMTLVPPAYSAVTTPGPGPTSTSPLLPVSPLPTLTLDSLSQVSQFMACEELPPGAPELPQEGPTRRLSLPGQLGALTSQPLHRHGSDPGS

First: O=C(COC(=O)CN1C(=O)C2CCCCC2C1=O)Nc1cc(S(=O)(=O)N2CCOCC2)ccc1Cl (stereo not shown)
Second: CCOc1ccc(S(=O)(=O)N2CCCCC2)cc1NC(=O)c1c(CC)noc1C
The “hERG current change (%, negative = inhibition) at 10uM” value of the first is lower: -12.6% for the first, 11.8% for the second.

Going from `Cc1ccc(C(=O)NCCCn2ccnc2)cn1` to `O=C(O)CCc1cccnc1`, the “hERG current change (%, negative = inhibition) at 10uM” value rises from 4.36% to 7.55%.

First: O=C(NC1CCCCCC1)C1CCN(S(=O)(=O)c2cnc[nH]2)CC1
Second: O=C(NC(=S)Nc1ccc(S(=O)(=O)N2CCCC2)cc1)C1CC1
The “hERG current change (%, negative = inhibition) at 10uM” value of the first is higher: 8.78% for the first, -29.8% for the second.

Compared with `CCN(CC)C(=O)COc1cc(C)c(Cl)c(C)c1`, `CCOC(=O)c1c(C)[nH]c(C(=O)Nc2ccc(C)c(Cl)c2)c1C` is higher in “hERG current change (%, negative = inhibition) at 10uM” value: -5.91% for the first, 10.8% for the second.

First: COc1ccc(C(=O)NCc2ccccc2OC)c(OC)c1
Second: COc1ccc(C(=O)Nc2cc(C)nn2-c2nc3ccccc3[nH]2)c(OC)c1
The “hERG current change (%, negative = inhibition) at 10uM” value of the first is lower: -11.6% for the first, -5.95% for the second.

First: Brc1ccc(C=Nc2ccc(Nc3ccccc3)cc2)s1
Second: Brc1ccc(C=Nc2ccc3c(c2)OCCOCCOCCO3)s1
The “hERG current change (%, negative = inhibition) at 10uM” value of the first is higher: 9.59% for the first, -66.2% for the second.

Compared with `Oc1c(Cl)cc(Cl)cc1C=Nc1ccc2c(c1)OCCO2`, `Oc1c(Br)cc(Br)cc1C=Nc1ccc2c(c1)OCCO2` is lower in “hERG current change (%, negative = inhibition) at 10uM” value: 21.2% for the first, 14.9% for the second.

Going from `Brc1csc(C=Nc2ccc3c(c2)OCCOCCOCCOCCO3)c1` to `O=C(N/N=C/c1cc(Br)cs1)c1ccc2c(c1)OCCO2`, the “hERG current change (%, negative = inhibition) at 10uM” value rises from -73.5% to 10.2%.

First: NC(=O)c1ccccc1NC(=O)N1CCOCC1
Second: COc1ccc2[nH]cc(C(=O)C(=O)N3CCCCC3)c2c1
The “hERG current change (%, negative = inhibition) at 10uM” value of the first is lower: -2.02% for the first, 5.35% for the second.

Compared with `CCOC(=O)C1CCCN(C(=O)c2ccc(Cl)cc2)C1` (stereo not shown), `COc1cccc(NC(=O)COc2ccc(C(=O)N3CCN(C)CC3)cc2)c1` is higher in “hERG current change (%, negative = inhibition) at 10uM” value: 0.557% for the first, 15.8% for the second.

Compared with `Cc1cc(C)cc(NC(=O)CSc2nc3c(oc4ccccc43)c(=O)n2-c2ccccc2)c1`, `Cc1ccc(C(=O)CSc2nc3ccccc3c(=O)n2N)o1` is higher in “hERG current change (%, negative = inhibition) at 10uM” value: -11.1% for the first, -1.95% for the second.

Going from `Cc1cc2nnc(SC3CCCCN(C(=O)c4ccc(F)cc4)C3=O)n2c2ccccc12` (stereo not shown) to `O=C(c1ccc(F)cc1)N1CCCCC(Sc2nnc3ccccn23)C1=O` (stereo not shown), the “hERG current change (%, negative = inhibition) at 10uM” value falls from -13.2% to -59.9%.

Compared with `O=C(c1ccccc1)N1CCCCC(Sc2nnc3ccccn23)C1=O` (stereo not shown), `O=C(c1cccs1)N(CC1CCCO1)c1nc(-c2ccccc2)cs1` (stereo not shown) is lower in “hERG current change (%, negative = inhibition) at 10uM” value: 5.24% for the first, 2.57% for the second.

Compared with `O=C(Nc1ccccc1-c1nc2ccccc2[nH]c1=O)c1cccs1`, `Cc1ccc(-c2csc(N(Cc3ccco3)C(=O)c3cccs3)n2)cc1` is higher in “hERG current change (%, negative = inhibition) at 10uM” value: 2.16% for the first, 11.6% for the second.

Compared with `CCc1noc(C)c1C(=O)Nc1ccc(Cl)c(S(=O)(=O)N2CCCCC2)c1`, `CCc1noc(C)c1C(=O)Nc1ccc(C)c(S(=O)(=O)N2CCCCCC2)c1` is higher in “hERG current change (%, negative = inhibition) at 10uM” value: -71.2% for the first, -45.6% for the second.

First: CCc1noc(C)c1C(=O)Nc1cccc(S(=O)(=O)N2CCCCCC2)c1
Second: Cc1noc(C)c1C(=O)Nc1cccc(S(=O)(=O)N2CCCCC2)c1
The “hERG current change (%, negative = inhibition) at 10uM” value of the first is lower: -56% for the first, -10.6% for the second.

Going from `CCc1noc(C)c1C(=O)Nc1ccc(S(=O)(=O)N2CCCCC2)cc1` to `COC(=O)C(=O)/C=C(\O)c1ccc(C)cc1`, the “hERG current change (%, negative = inhibition) at 10uM” value rises from -7.54% to -2.4%.

Compared with `COc1ccc(-c2csc(N(Cc3ccco3)C(=O)c3cccs3)n2)cc1`, `CCN(C(=O)c1cccs1)c1nc(-c2ccc(OC)cc2)cs1` is higher in “hERG current change (%, negative = inhibition) at 10uM” value: -3.17% for the first, 23.1% for the second.

Compared with `CN(C)CCCN(C(=O)c1cccs1)c1nc(-c2ccccc2)cs1`, `COc1ccc(-c2csc(N(CCCN(C)C)C(=O)c3cccs3)n2)cc1.Cl` is lower in “hERG current change (%, negative = inhibition) at 10uM” value: -72.8% for the first, -73.9% for the second.

First: COc1ccc(-c2csc(N(C)C(=O)c3cccs3)n2)cc1
Second: COc1ccc(-c2csc(N(CC3CCCO3)C(=O)c3cccs3)n2)cc1 (stereo not shown)
The “hERG current change (%, negative = inhibition) at 10uM” value of the first is higher: -0.276% for the first, -11.4% for the second.

First: CCN(CC)CCCN(C(=O)c1cccs1)c1nc(-c2ccc(OC)cc2)cs1
Second: O=C(/C=C/c1c(F)cccc1Cl)c1ccc(O)cc1
The “hERG current change (%, negative = inhibition) at 10uM” value of the first is lower: -83.3% for the first, 1.1% for the second.

`CSc1nnc(-c2ccc(Cl)cc2Cl)o1` was tested, and the “hERG current change (%, negative = inhibition) at 10uM” value was 1.62%.
